The whole screen tested about 53,000 sequences, of which about 3,700 (7%) were called active. This is one part of a sample in which actives are shown more often than they occur. Unmarked numbers belong to inactive results.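 The calls were made as follows: active = gene knockdowns whose robust z-score for IL-1 alpha signal is at least 2 or at most -2, so actives lie on both sides; inactive = the rest.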
assay: Components of the Cytosolic LPS Sensing Pathway: Gene Identification via Genome-wide siRNA Screen; conditions: RAW264.7 macrophages, IL-1a HTRF, actives lie on both sides, screened at 100 nM (by protocol), cells primed 5 h with Pam3CSK4 first
Excerpt: Non-canonical inflammasome activation by cytosolic LPS is a critical component of the host response to Gram-negative bacterial infection, however we lack a comprehensive understanding of the cellular processes that control this pathway. Here we describe a genome-wide siRNA screen to identify genes regulating the mouse macrophage IL-1 alpha response to cytosolic LPS.
RAW264.7 cells were maintained in complete DMEM media, comprising DMEM with 4.5 g/L glucose, 10% FBS (Gemini Bio-Products, West Sacramento, CA), 2 mM Glutamine (Lonza) and 20 mM HEPES (Lonza), hereafter complete DMEM.
The RNAi screen was conducted in 384-well format using the Ambion Silencer Mouse Genome siRNA Library (#4391425), which consists of three unique, nonoverlapping, nonpooled siRNAs for each of 17,000 gene targets. siRNA reagents ([…]) were stamped into 384-well white flat-bottom microplates (Corning, 3570) using a Velocity11 VPrep liquid handling system (Agilent) integrated into a BioCel robotic platform (Agilent) in columns 1-22, leaving columns 23-24 empty for negative (Ambion, Negative control #1) and positive (mouse Casp4) controls, respectively. The median value of each plate's negative control column was used to normalize sample wells, and the positive control was used to assess transfection efficiency and assay performance.
Lipofectamine RNAiMAX Transfection Reagent ([…]; Invitrogen) was added in […] serum-free, antibiotic-free media to plate wells using a Thermo Scientific Matrix WellMate and Microplate Stacker. Plates were incubated for 45 min at room temperature to allow for the sufficient formation of siRNA-lipid complexes. Cells were seeded at a density of 1x10^4 cells per well in 20 microL media containing 20% (vol/vol) FBS without antibiotics. The final concentration of siRNA in each well was 100 nM. Cells were cultured for 48h at 37 degrees C in 5% CO2 before addition of […] of TLR ligand Pam3CSK4 for 5 hours. The medium was then removed, replaced with […] growth media and cell were transfected with […] of LipidA and TransIT-TKO (Mirus) for 24 hour. At the end of the LipidA treatment, […] of supernatant was transferred to a 384 Greiner Bio-one non-binding low volume plate and […] of IL-1a HTRF reagent (Cisbio, 62MIL1APEH) was added and incubated at room temperature overnight. The plates were read on an EnVision plate reader (PerkinElmer). Cell viability was measured by adding 20ul Cell Titer Glo to the original plate and running a luminescence read on the EnVision. The quantified IL-1a signal for each siRNA gene-targeted well was divided by the median of the negative control wells and multiplied by 100 to achieve a negative control normalized value for each well/siRNA. This normalized value was then used to generate a robust z-score by first taking the log of each value and then by subtracting the median and dividing by the […].

Sequence	z-score
GCAUUAAAGGAGUCCGAAUTT against Cpn1	-0.328
GGUGGUUGUUAUUGAAAAGTT against Mical3	1.34
GGUUUUUGAUGAUUGCUUUTT against Slc49a4	0.221
UUGACUCACCUUCCGAGGUTT against Lce1a1	0.0827
GGCUUUGGCGAUAAGACAUTT against Glud1	2.29 (active)
GGUAACUAUGAAGAGAUCATT against Neu2	0.312
CGACCUUAAGCUAAGCAGUTT against Aff3	1.18
GGAGAAGAGUUAUUGGAUATT against Dnajb4	0.901
GGAAUCAGUGACCUUUUUCTT against Arf2	-2.05 (active)
GGGUAAGUAUUGAACUCAUTT against Slc10a1	1.06
GGUCUACGCUAUCCUAGUUTT against Grin1	-2.23 (active)
GGAAGAGGAGGUGACAUACTT against Exd1	-1.15
GGCGUAUUCUGGUAUCCAGTT against Celf1	2.08 (active)
GCUGGAGGACUCAUGUUCATT against Dimt1	-0.0153
GGUCCAACGAUAUGUUGACTT against Cyp2c67	1.27
CGGAACAUGGAGUUUAAGCTT against Slfnl1	2.3 (active)
GGAACCACUGCUAGCCAGATT against Serpinb6a	0.491
CGCUGAAAGUGAACGUAGGTT against Kcnv2	-1.14
GGUGUGCAUCAAGCGACUGTT against Cacng6	2.1 (active)
GGAGAAGUUUAAGGAGAUUTT against Dnajb5	1.54
GGUUAUCUCAAAACUCGACTT against Prox2	-0.119
GGCUUGGUGGGACAGAUAUTT against Ccdc51	-1.82

Sequence	z-score
GGUCUGAGCCUUGUCUUUATT against Pdx1	2.92 (active)
GGACUGAUGGAUCCUUCCATT against Krtcap3	-2.12 (active)
GCAACUUUAUAGCAGAAUCTT against Apbb3	-0.874
GUUGACUGUACCCGAUACATT against Mxd3	-0.0552
GGUUGAACAUAAGCACAAUTT against Cdkn2aip	-0.42
GGGCUGACUAUUAUUUCAGTT against Cysltr2	-0.107
GGUAGACCUUUUGUCACGGTT against Cers2	-0.0497
GGGACGUGUUAAAAAGGGCTT against Cldn5	0.0829
CCUGAAGAAAGAAUCCCUATT against Nobox	0.241
CCCAAAUGAUUGGAUCUGUTT against Cd40lg	0.273
GGCCUCAAGAAUGUAACAGTT against Psmf1	-1.07
GGACUGAGUCAGAUUUACATT against Foxn2	-0.622
GGGUACCUGUCCAAGGUCATT against Mfn2	0.849
GGGAGAAAUGCAAAUAUUUTT against Mbnl2	-0.37
GGAAUCGAGAUAUAAAAGGTT against Olfr352	-1.29
CCAAAUGAAAUUAGUCCUCTT against Eif5	-0.347
GGUAGAACAACAGAACAAUTT against Myo5b	2.9 (active)
GCUUUUGAAUGUGUGGACUTT against Ugt2b37	-0.938
UACUUAGGCCCUUGAGCAUTT against Timm10	0.725
GGAAUGACAAGAUUAUUGUTT against Ercc3	0.157
GGGUUUCUUACUGAAGAAATT against Mindy2	-1.43
GGCCUGGAGGACUUUAUAATT against Cyp2a4	-1.13

Sequence	z-score
CCUCCACUUCGUGAGCGAATT against Xxylt1	-1.25
GGACUUAUUCGAUAUAGUATT against Nt5c1b	-1.23
GGUAACUGUGGACUUAUCUTT against Olfr665	-2.17 (active)
GGAAGAACAAAAAACCAUGTT against Sf3b2	-2.14 (active)
GCUGAACAUUAGCUUCAAUTT against Lrrc9	-1.42
GGAUAAAGGAAUCUGAUCUTT against Unc80	-2.58 (active)
GGAAAUGUUGCCGUUGUCCTT against Mfsd8	2.13 (active)
GCACAAGUCUAAACAGCUGTT against Fermt1	0.494
GGAAAAUGUAAACAAGUACTT against Xpo5	-0.595
GGAUGUACUUUGUUAAGGCTT against Tert	2.78 (active)
GUAUCAUGACAGCUGUUUUTT against Olfr519	-0.254
GGCUCAAAGGAGGGUAGAGTT against Lcn8	3.18 (active)
GGAACUCAGUCAGGACCAATT against Hnf4aos	0.954
GGCUAUCUGCUUAUGCUGGTT against Ptch2	-0.314
GGCAACUUUGAAGUCUUGATT against Dntt	-0.488
GGCUUAGGUGUCCGAGAAATT against Wfdc2	-1.01
GGACUUGAUCCCAAAGCUGTT against Mrpl17	-1.21
GGCGGAAGCCAUCUAACUUTT against Arhgef4	-0.519
GCAGCCUUCGUGAGUCUGUTT against Asb1	-0.666
CCACUUAGGUUAGAAAGAATT against R3hdm1	-0.77
GGGAAGAAGACUGACAAGCTT against Lars	2.03 (active)
GGCACUACAACGGAACUCATT against Slco5a1	-1.82

Sequence	z-score
GGAAGUUUAAAGUCUAGAATT against Adcy7	0.477
GCUUGUUUACAUCGGACUUTT against Samt2	0.9
GGAACUGACUCUUGAAAAUTT against Cd14	0.367
GGGUGACAGGUUGAUCUCATT against Tcn2	-2.11 (active)
CGUUUUUAUGAGGAGGCCUTT against N4bp3	-0.897
GCCAACUCGAACAUUUUGATT against Zfp280b	0.567
CGUUUCUCAGCAAACUUACTT against Il17a	0.669
GGAUUUGGCUAUAUCAACATT against Rfc2	-1.56
GGCUGAAUCACCAGAACAUTT against Ikbke	-0.644
GGUCUUCUGUCCAUUAGUGTT against Pigc	0.14
GGAGAAGAAACGGAAAUGATT against Jagn1	-1.98
CCAACACGUUGCACAGAGUTT against A830073O21Rik	0.611
CCAAUGCAAGUGCUACAGUTT against Zfp277	-2.64 (active)
GGACAACACAUUUGUGCUCTT against Sh2b2	0.209
GGGACCAGAACAAAGUGGUTT against Olfr487	0.474
CCACAGGUUACAACAUAAATT against Pign	-1.45
GCUUGAAUUUCUGUGGAGGTT against Olfr1320	-2.44 (active)
GCGUGUUGUGAUGUCACCUTT against Cisd1	-0.0193
GCCUUUGUGUUACAAUAUGTT against Fermt2	0.487
GGGUUUCUGACCCUUGGUUTT against Vmn1r220	-1.42
GGAGAACAGUUUCAAGAUGTT against Rnf152	-0.487
CCAGUGACAUUCAAUACCUTT against Lrif1	-1.52

Sequence	z-score
GGAGGAGAACAGCAAUCUUTT against Speer4d	-2.38 (active)
GGAUCUGACAAGGUACAAGTT against Acsm5	0.145
GCACUUUACGAGUAUGUAATT against Gnl1	-1.74
CCCUUGCUACAAUGAUGCCTT against Mfge8	2.56 (active)
GGCCGUCACUACUCUGAAATT against Mgst2	-2.29 (active)
CCUUGAGAAAGCUCCAGUUTT against Cldn9	0.0773
GGGACAACACUCUUUUACUTT against Nab2	0.696
GGAGGAAAUGAAAACCUUUTT against Cep89	-0.823
GGGAUUGGCUACGACUUCATT against Cbs	2.06 (active)
GGCAUCUCUUCCAAGUUGGTT against Mzt1	1.69
GGUUCCAUCUUCUCAGGACTT against Olfr395	1.01
GGCUGUUCUCUAGAUGAAUTT against 1810065E05Rik	-1.54
CCGCUCUUUUACAGCUGGATT against Rsl1d1	1.99
GGCAUGAAUCAGUCUAUGGTT against Olfr1308	0.656
GCAACGUGAAACAUAUUCUTT against Cpb1	1.69
CCUACCCUAACCAUUACACTT against Enpp5	-0.267
GGACAACGGAUUUUAGGAGTT against Barhl2	0.44
GGACUGUUUUAGAUUACUUTT against Klra4	0.968
CCCUAUGCAAUAUAUAGACTT against Tmsb15l	0.174
CGGUGAUCGUCAUUUUAUUTT against Ap4m1	2.47 (active)

— PubChem BioAssay AID1508600 (Functional Genomics Laboratory (NCATS/FGL), 2020)
